# Only some compounds are listed: those with a hit (about 1.4% of all), similar ones and a draw of the others.
# Polio RdRp inh = poliovirus RdRp elongation inhibitors, primary screen, biochemical, fluorescence polarization, total intensity; poliovirus polymerase elongation; active compounds read low; Genome polyprotein (Poliovirus type 1 (strain Mahoney)), P03300; % elongation, % (compound at 16.7 µg/mL); 150,000 tested, 0.66% active; in the data active means % elongation below about 90%
# Mtb MenB inh = M. tuberculosis MenB inhibitors, primary screen, biochemical, absorbance; MenB enzyme assay, absorbance read-out; inhibition, % (concentration not given with the values); 100,000 tested, 0.43% active; AID 540299, 2011; in the data active means inhibition above about 21%, passing the limit was not always enough
# Target sequence (P9WNP5 whole entry, looked up): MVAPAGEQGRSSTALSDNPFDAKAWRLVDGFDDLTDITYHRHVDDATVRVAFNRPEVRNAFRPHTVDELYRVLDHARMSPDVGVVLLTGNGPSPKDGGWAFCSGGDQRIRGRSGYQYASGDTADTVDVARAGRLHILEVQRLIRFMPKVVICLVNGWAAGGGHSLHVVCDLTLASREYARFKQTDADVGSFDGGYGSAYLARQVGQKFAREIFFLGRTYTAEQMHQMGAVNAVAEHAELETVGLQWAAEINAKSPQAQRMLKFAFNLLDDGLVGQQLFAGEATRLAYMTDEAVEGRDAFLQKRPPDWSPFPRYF
# Mtb MbtI inh = MbtI salicylate synthase inhibitors, primary screen, biochemical, fluorescence intensity; P9WFX0; purified MbtI enzyme, fluorescence intensity read-out; inhibition, % (test concentration not listed); 100,000 tested, 0.89% active; in the data active means inhibition mostly above about 56%, no sharp cut-off; inactive means mostly below about 77%
# Numbers without * were called inactive; i = inactive; · = no result given.
SMILES,Polio RdRp inh,Mtb MenB inh,Mtb MbtI inh
O=C1NC(C2CC=CCC2)Nc2ccccc21 (configuration not stated),109.0,-7.5,-8.0
CC(C)Cn1cc(NC(=O)NCc2ccc(Cl)cc2)c2ccccc2c1=O,106.0,·,·
Cc1nc2ccccc2c(=O)n1-c1ccc(C(=O)NC(C)c2ccccn2)cc1 (configuration not stated),34.0*,-35.3,0.0
COc1ccc(NC(=O)c2cncc(NS(=O)(=O)c3ccc(C)cc3)c2)cc1OC,102.0,8.9,-1.5
O=c1c2ccccc2nc(-c2ccco2)n1-c1nccs1,101.0,41.6*,26.9
Cc1cc2nc(Oc3ccccc3)c3ccccc3n2n1,103.0,11.1,5.0
CC1=CC(=O)C(CCCC2=CC(=O)C=CC2=O)=CC1=O,102.0,-0.1,100.3*
CC(=O)NC1CCC(C(=O)O)(c2ccccc2)C1 (configuration not stated),101.0,3.8,·
O=C1C=CC(=O)N1c1ccccc1,102.0,-2.7,99.0*
CC1(C)c2sc(=O)[nH]c2SC2C(=O)N(c3ccc(Br)cc3)C(=O)C21 (configuration not stated),100.0,-7.9,-9.7
CC(C)Cc1nnc(NS(C)(=O)=O)s1,102.0,-30.7,94.6*
CCOC(=O)c1c(NC(=O)c2cc(-c3cccc(Cl)c3)on2)sc(C)c1C,96.0,·,·
CCCCn1c(=S)[nH]c2sc3c(c2c1=O)CCCC3,100.0,-46.5,1.9
Cn1nc(C(C)(C)C)cc1C(=O)Nc1ccc(C(C)(C)C)cc1,104.0,-13.6,·
CC(C)N(C(=O)Cn1cnc2ccccc21)C(C)C,103.0,-22.4,-3.2
CNC(=O)c1c(C)[nH]c(=S)c(C#N)c1-c1ccco1,103.0,-26.4,98.7*
Cc1nn(CCCC(=O)Nc2ccccc2C(F)(F)F)c(=O)c2c1sc1ccccc12,114.0,·,·
COc1ccc(C(=O)N/N=c2/c(=O)c(=O)c3ccccc23)cc1,52.0*,-24.9,-5.5
CN(C(=O)CN1CCN(c2cccc(C(F)(F)F)c2)CC1)C1CCS(=O)(=O)C1 (configuration not stated),98.0,-4.2,14.8
Cc1nnc(-c2ccccn2)[nH]c1=O,104.0,-2.1,-0.1
CCN(Cc1ccc2c(c1)OCCO2)C(=S)NCc1ccco1,97.0,-30.9,88.7*
Cc1ccccc1NC(=O)Nc1sc2nc3n(c(=O)c2c1C)CCC(C)CC3 (configuration not stated),105.0,12.1,-10.4
O=C(O)c1cccc(O)c1,100.0,·,-75.2
CCN(CC)c1ccc(N)c(C)c1,101.0,-3.4,98.4*
CC(C)Cn1cc(NC(=O)N2CCN(c3cccc(Cl)c3)CC2)c2ccccc2c1=O,106.0,·,·
SMILES,Polio RdRp inh,Mtb MenB inh,Mtb MbtI inh
O=C(OCn1nnc2ccccc2c1=O)C1CCCCC1,102.0,22.7,5.9
Clc1ccc(C2=NNC(=NCc3ccc4c(c3)OCO4)SC2)cc1,85.0*,-29.2,46.7
CCOc1ccccc1N(C)C(=O)c1cc(S(=O)(=O)N(CC)c2ccccc2)ccc1F,103.0,-4.5,1.8
O=C(NC1CCCCC1)c1ccc(Cl)cc1,103.0,-38.1,-8.1
N#CC1=C2SCN(C3CCCCC3)CN2C(=O)CC1c1ccc(F)cc1 (configuration not stated),84.0*,·,·
O=C(OCn1nnc2ccccc2c1=O)C1COc2ccccc2O1 (configuration not stated),100.0,-21.8,58.3*
O=C(N/N=C/c1ccc(OC(=O)c2ccco2)cc1)c1ccccn1,102.0,-6.9,-15.1
COC(=O)C(C#N)c1nc2ccccc2nc1Cl (configuration not stated),83.0*,-24.2,-0.1
Cc1ccc(SCCNC(=O)c2ccc3ccccc3n2)cc1,96.0,-20.8,·
Nc1ccc(N2CCOCC2)c(N)c1,56.0*,-43.1,35.2
C=CCN1C(=O)/C(=C\c2ccc(OC(=O)c3ccco3)c(OC)c2)SC1=S,105.0,-37.3,-9.3
Cc1cc(C(N)=O)c(C)n1-c1ccc(Br)cc1,102.0,·,-9.4
Cc1cc(C)c(CO)c(C)c1CO,102.0,-26.4,3.7
O=C1c2cccc3c(N4CCCCC4)ccc(c23)C(=O)N1c1ccccn1,78.0,36.4*,-1.6
CCN(c1ccccc1)C1(O)C(=O)c2ccccc2C1=O,98.0,-23.6,-48.2
Cc1ccc(S(=O)(=O)/N=C2\C=C(Sc3ncn[nH]3)C(=O)c3ccccc32)cc1,102.0,-57.8,85.7*
CC1=CC(C)=NC2Nc3c(C)cc(C)cc3C(=N)C12 (configuration not stated),86.0*,-278.9,51.7
CC1=C(C(=O)OCC(C)C)C(c2ccc(Cl)cc2)NC(=O)N1C (configuration not stated),106.0,-27.2,·
O=C(Cn1cnc2c(oc3ccccc32)c1=O)c1ccccc1,99.0,0.7,7.0
O=C(CC1OC(=O)c2ccccc21)c1ccc(Cl)s1 (configuration not stated),85.0*,-5.3,6.2
N#CC(C#N)=Cc1ccc(O)c(Cl)c1,100.0,i,60.8*
N#CC1=C2SCN(C3CCCCC3)CN2C(=O)CC1c1ccc(Cl)cc1 (configuration not stated),98.0,·,·
N#CCSc1nc(-c2cccs2)cc(-c2cccs2)c1C#N,101.0,9.6,14.8
O=C(Cc1ccccc1Cl)NC1(O)C(=O)c2ccccc2C1=O,83.0*,-9.6,-9.1
CCS(=O)(=O)C1=NSC2=NC(=O)/C(=C\c3ccco3)C(=N)N21,72.0*,-40.8,34.8
SMILES,Polio RdRp inh,Mtb MenB inh,Mtb MbtI inh
CCCOc1ccc(C2C(=O)N(C3CCCCCC3)CC(=O)N2CCC2=CCCCC2)cc1OC (configuration not stated),102.0,·,·
Cc1ccc(NC(=S)NCC2COc3ccccc3O2)cc1 (configuration not stated),98.0,-18.6,-10.2
COc1ccc(C2C(C(=O)O)c3ccccc3C(=O)N2Cc2ccc(Cl)cc2)cc1 (configuration not stated),103.0,5.1,4.8
O=C1CCCC1Sc1nnnn1-c1ccccc1 (configuration not stated),102.0,-5.9,-2.3
CC(c1n[nH]c(=S)n1-c1ccccc1)N(C)C (configuration not stated),102.0,-11.0,23.0
O=c1oc2ccc(NS(=O)(=O)c3ccc(F)cc3)cc2s1,99.0,-2.3,40.0
Cc1c(Cl)cccc1N1C(=O)CC(Sc2nnnn2-c2ccccc2)C1=O (configuration not stated),104.0,-34.0,97.8*
CCNc1nc(SC)ncc1F,·,·,-2.1
COc1cc(OC)cc(C(=O)N2CCC(C(=O)NCCc3ccccc3)CC2)c1,102.0,47.9*,2.5
O=c1[nH]c(=S)[nH]nc1Cc1ccc(Cl)c(Cl)c1,102.0,-27.4,57.8*
Cc1cccc(Nc2nc3nonc3nc2Cl)c1,48.0*,-14.5,·
Cc1ccc(C)c(NC(=O)CN(C)S(=O)(=O)c2cccc3nsnc23)c1,107.0,·,·
O=c1ccc(=O)n(Cc2ccccc2)[nH]1,107.0,-19.4,-3.5
Cc1[nH]c2ccccc2c1C,99.0,-19.3,10.6
COc1cccc(NC(=O)Cc2ccc(NC(=O)N3CCCCc4ccccc43)cc2)c1,104.0,·,·
CC(C)Cn1cc(NC(=O)N2CCCCCC2)c2ccccc2c1=O,101.0,-18.9,0.2
O=c1oc2ccccc2c2oc3cc(O)c(O)cc3c12,100.0,-4.5,81.8
